G9a block = G9a (human) methyltransferase inhibition | Q96KQ7 | G9a H3K9 monomethylation, AlphaScreen, 2 h | Potency, µM (series often up to 102 µM), for inactives: top-dose activity, negative = inhibition, usual class: inhibitors | hit rate 8.8% among 350,000; also: potency is read from the fitted curve at half-maximal effect; % is scaled to controls: 0 for no effect and ±100 for the full control effect; nearly all actives have a fitted effect of over 75% in size
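Methyltransferase reactions run at room temperature for 2 h (20 nM enzyme, 500 nM biotin-H3K9 peptide, 20 uM SAM) after a 15 min compound preincubation; product detected by AlphaScreen beads and anti-H3K9me1 antibody.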
BAZ2B block = inhibitors of human BAZ2B bromodomain; hit rate 4.4% among 360,000; Potency, µM (top dose mostly 114 µM), inactives show top-dose activity change, negative = inhibition, hits mostly inhibitors; Q9UIF8; AlphaScreen BAZ2B-H3K14Ac peptide displacement; also: potency is read from the fitted curve at half-maximal effect; % is scaled to controls: 0 for no effect and ±100 for the full control effect; nearly all actives have a fitted effect of over 60% in size
Target sequence (Q9UIF8 whole entry, looked up): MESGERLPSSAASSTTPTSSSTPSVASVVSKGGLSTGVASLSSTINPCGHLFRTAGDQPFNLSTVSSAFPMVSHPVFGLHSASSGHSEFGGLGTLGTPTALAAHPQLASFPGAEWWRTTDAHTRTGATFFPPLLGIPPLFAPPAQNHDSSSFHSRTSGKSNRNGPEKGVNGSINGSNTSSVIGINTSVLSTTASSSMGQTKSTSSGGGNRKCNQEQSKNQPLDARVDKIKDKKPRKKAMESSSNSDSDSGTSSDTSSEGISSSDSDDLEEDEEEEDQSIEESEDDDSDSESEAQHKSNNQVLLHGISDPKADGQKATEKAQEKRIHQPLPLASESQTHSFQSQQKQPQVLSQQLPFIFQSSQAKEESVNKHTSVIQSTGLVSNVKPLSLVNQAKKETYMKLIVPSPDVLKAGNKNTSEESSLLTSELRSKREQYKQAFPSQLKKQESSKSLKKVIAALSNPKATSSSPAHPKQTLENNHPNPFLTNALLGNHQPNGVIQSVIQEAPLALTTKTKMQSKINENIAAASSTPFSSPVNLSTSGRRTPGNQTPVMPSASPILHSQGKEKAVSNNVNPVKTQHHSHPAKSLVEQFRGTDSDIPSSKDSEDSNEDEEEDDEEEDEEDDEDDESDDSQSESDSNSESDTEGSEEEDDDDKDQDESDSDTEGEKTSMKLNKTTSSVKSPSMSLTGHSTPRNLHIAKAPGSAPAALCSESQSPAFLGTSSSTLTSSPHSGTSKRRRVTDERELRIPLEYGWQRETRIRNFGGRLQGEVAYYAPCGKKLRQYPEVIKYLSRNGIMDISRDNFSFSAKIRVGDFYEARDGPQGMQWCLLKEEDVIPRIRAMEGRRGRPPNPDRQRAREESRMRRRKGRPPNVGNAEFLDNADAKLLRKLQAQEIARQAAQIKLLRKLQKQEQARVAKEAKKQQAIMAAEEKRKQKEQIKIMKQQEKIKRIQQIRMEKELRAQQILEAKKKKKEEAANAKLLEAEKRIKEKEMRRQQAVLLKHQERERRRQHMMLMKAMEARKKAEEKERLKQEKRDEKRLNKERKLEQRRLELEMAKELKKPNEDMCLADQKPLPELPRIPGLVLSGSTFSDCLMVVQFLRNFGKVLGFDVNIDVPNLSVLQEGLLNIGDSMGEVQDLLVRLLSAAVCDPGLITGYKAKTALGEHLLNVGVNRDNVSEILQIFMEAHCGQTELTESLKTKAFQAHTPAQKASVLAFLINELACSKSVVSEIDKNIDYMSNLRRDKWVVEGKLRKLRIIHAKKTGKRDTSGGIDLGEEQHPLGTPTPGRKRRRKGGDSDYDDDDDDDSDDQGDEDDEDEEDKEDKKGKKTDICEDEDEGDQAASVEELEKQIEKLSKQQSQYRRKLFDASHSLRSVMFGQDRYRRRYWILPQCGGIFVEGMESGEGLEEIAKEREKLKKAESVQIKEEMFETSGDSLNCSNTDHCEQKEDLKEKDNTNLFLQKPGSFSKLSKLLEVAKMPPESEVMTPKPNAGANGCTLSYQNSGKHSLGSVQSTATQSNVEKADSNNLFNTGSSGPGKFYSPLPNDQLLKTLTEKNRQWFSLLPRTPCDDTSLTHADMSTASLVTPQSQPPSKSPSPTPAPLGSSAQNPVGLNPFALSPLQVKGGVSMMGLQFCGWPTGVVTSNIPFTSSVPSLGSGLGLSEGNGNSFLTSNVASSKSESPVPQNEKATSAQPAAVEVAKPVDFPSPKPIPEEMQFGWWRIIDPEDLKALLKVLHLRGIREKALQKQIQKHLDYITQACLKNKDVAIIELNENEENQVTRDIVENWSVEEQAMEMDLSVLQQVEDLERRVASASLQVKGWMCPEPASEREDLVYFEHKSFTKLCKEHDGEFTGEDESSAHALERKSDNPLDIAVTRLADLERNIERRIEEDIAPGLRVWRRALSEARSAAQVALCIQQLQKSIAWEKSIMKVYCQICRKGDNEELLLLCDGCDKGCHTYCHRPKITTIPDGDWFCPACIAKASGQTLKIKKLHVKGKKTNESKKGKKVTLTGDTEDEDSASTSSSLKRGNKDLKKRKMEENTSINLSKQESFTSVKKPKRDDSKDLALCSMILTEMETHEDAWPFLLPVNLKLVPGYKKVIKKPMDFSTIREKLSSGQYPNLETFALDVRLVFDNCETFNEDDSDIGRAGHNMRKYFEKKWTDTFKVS
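BAZ2B (50 nM) with biotin-H3(5-23)K14Ac peptide (50 nM) in PBS pH 7.4, 0.01% Tween-20, preformed 30 min, then compound 30 min at room temperature; top concentration 110uM. AlphaScreen streptavidin donor/nickel chelate acceptor beads (10 ug/mL final), 20 min dark, signal read.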
HP1b binding inh = HP1-beta chromodomain-methylated histone interaction inhibition; AlphaScreen HP1-beta / biotin-H3K9me3 peptide binding; Potency, µM (series often up to 114 µM), inactives show top-dose activity change, negative = inhibition, most hits filed as inhibitors; hit rate 0.56% among 390,000; also: potency is read from the fitted curve at half-maximal effect; nearly all actives have a fitted effect of over 70% in size
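Compound inhibition of the preformed complex between 50 nM HP1-beta and 50 nM biotinylated H3K9me3 peptide was read by AlphaScreen. Buffer was PBS pH 7.4 with 0.01% Tween-20. Incubations ran 30 min at room temperature, with 10 ug/mL donor/acceptor beads.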
JMJD2A Tudor = blocks the human JMJD2A Tudor domain; AlphaScreen JMJD2A-Tudor / H3K4me3 peptide binding; Potency, µM (doses to about 114 µM), inactives show at the highest dose activity change, negative = inhibition, hits mostly inhibitors; hit rate 4.4% among 390,000; O75164; also: potency is read from the fitted curve at half-maximal effect; % is scaled to controls: 0 for no effect and ±100 for the full control effect; nearly all actives have a fitted effect of over 50% in size
PLK1 PBD inh = inhibitors of human PLK1 polo-box domain binding; Plk1 PBD binding of FITC phosphopeptide, fluorescence polarization; Potency, µM, for the others: max response, negative = inhibition, usual class: inhibitors; hit rate 2.8% among 360,000; AID 720504; also: potency is read from the fitted curve at half-maximal effect; series mostly up to about 57 µM; % is scaled to controls: 0 for no effect and ±100 for the full control effect; nearly all actives have a fitted effect of over 65% in size
PI5P4K alpha inh = inhibitors of human PI5P4K alpha; P48426; PI5P4Kalpha enzyme, ADP-Glo luminescence, 60 min; stronger effect = lower value; max response, %; hit rate 1.2% among 330,000; AID 652105; active = max response of -50% or lower; inconclusive = between -30% and -50%; inactive = -30% or higher; also: value at the top dose of about 77 µM; % is scaled to controls: 0 for no effect and ±100 for the full control effect
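Luminescence from ADP-Glo served as readout of PI5P4Kalpha activity in a qHTS format. Reaction: enzyme, substrate, compound, ATP at 5 microM final, 60 min at RT.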
Active calls of the source: *; ? = inconclusive; . = no result shown; [ ] = another dose, or the depositor's remark. Rows were chosen to be rich in hits. Some 12% of all compounds tested hit in one or more screens of this group. Unless noted, calls follow the shape of the dose curve; as a rule, active = well fitted curve in the direction sought with a large enough effect; inconclusive = small, poorly fitted or top-dose-only effect, or another doubt; inactive = no such curve, though single readings can be large; an effect the other way counts as inactive or inconclusive.

SMILES	G9a block	BAZ2B block	HP1b binding inh	JMJD2A Tudor	PLK1 PBD inh	PI5P4K alpha inh
Cc1ccc2cc3cc(C(=O)N(C)c4ccccc4C)oc3nc2c1	-4.6%[59 µM]	.	16.5%	-25.0%	.	.
Fc1ccccc1COc1cccc(/C=N/n2cnnc2)c1	-7.4%[59 µM]	.	12.1%	-14.8%	-6.8%	.
CC(C)(C)c1ccc(/C=C/C(=O)c2ccc(NC3=NCCCS3)cc2)cc1	39.8µM*	?	-16.3%	?	-15.6%	0.1
COc1ccc(CCNC(=O)CN2CCC(C(N)=O)CC2)cc1	29.1%	12.9%	18.9%	11.0%[57.1 µM]	-6.3%	3.9
COc1ccc(OC)c(NC(=O)C2C3CCC(C3=C(C)C)C2C(=O)O)c1 (centres undefined)	8.91µM*	-25.6%	5.6%	?	-8.0%	-10.5
COc1ccccc1NC(=O)Nc1ccc(N2CCOCC2)cc1	31.6µM*	-23.9%	-1.2%	?	-7.5%	-2.0
CCOC(=O)c1c(C)[nH]c(C)c1S(=O)(=O)N1CCC(C(=O)N2CCN(c3cc(C)ccc3C)CC2)CC1	-32.0%[59 µM]	-36.4%	-7.3%	?	.	.
CCC(CO)Oc1cc(NCc2ccccc2C(F)(F)F)c2ncn(C(C)C)c2c1 (centres undefined)	.	.	?	44.7µM*	-1.3%	-2.2
O=C1Nc2ccccc2C(=O)N(c2ccc3c(c2)OCCO3)C1C(=O)NC1CC1 (centres undefined)	.	.	.	.	3.6%	-1.6
COc1ccccc1NNC(=O)c1cc(C(C)(C)C)nn1Cc1ccccc1	12.6µM*	?	8.2%	-34.5%	-2.6%	0.5
CCCCCCCCOc1ccc(C2OC34CCCCC3C(C#N)(C#N)C2(C#N)C(=N)O4)cc1 (centres undefined)	?	86.0%	191.3%	-5.5%[11.4 µM]	23.8µM*	1.7
O=C(N/C=C\c1ccccc1)NCc1ccc(Cl)cc1	?	2.2%	17.7%	-9.6%	-12.2%	-3.8
O=C(N/N=C/c1ccccn1)c1sc2ccccc2c1Cl	.	39.8µM*	90.7%	?	-12.7%	-16.1
CNC(=O)CSc1nnc(COc2ccc([N+](=O)[O-])cc2)n1C	19.0%[59 µM]	56.2µM*	60.1%	-5.7%	-6.9%	-1.4
O=C(NCCCn1ccnc1)C(=O)NCC1OCCN1S(=O)(=O)c1ccc(Cl)cc1 (centres undefined)	-13.8%	12.6µM*	24.2%	79.4µM*	-6.3%	6.6
CCOc1ccc(C2=Nn3c(nnc3-c3ccco3)SC2)cc1	-8.7%	-3.2%	18.2%	-15.8%	-11.1%	.
Cc1cccc(S(=O)(=O)NNC(=O)Cc2cccn2C)c1	50.1µM*	-28.4%	-29.8%	39.8µM*	26.7µM*	?
CC(C)(C)C(=O)Nc1nc2c(s1)COc1ccccc1-2	?	-25.1%	20.1%	-13.4%	-18.2%	-6.5
O=C(NCCCn1ccnc1)C(=O)NCC1OCCCN1S(=O)(=O)c1ccc(F)cc1 (centres undefined)	-4.1%	50.1µM*	15.1%	-33.0%	-9.1%	3.0
COc1ccc2c(=O)cc(C(=O)O)oc2c1	56.2µM*	-22.4%	35.7%	-10.1%	-15.4%	-17.4
CCC(C)(C)C1CCC(=NNc2nc3ccccc3[nH]2)CC1 (centres undefined)	?	?	17.9%	-35.5%	-21.4%	0.6
NC[C@H](O)c1ccc(O)c(O)c1	9.47µM*	?	-8.3%	7.94µM*	-17.9%	0.2
CN(C)S(=O)(=O)c1ccc2c(c1)nnn2CCNC(=O)Nc1ccc(Cl)cc1	7.6%[12.7 µM]	-11.2%	20.7%	6.6%	.	.
Cc1ccc(NC(=O)CCC(=O)NNS(=O)(=O)c2ccccc2)cc1C	-0.8%[59 µM]	-1.6%	?	?	26.7µM*	-7.5
O=C(COc1ccc2oc(-c3ccco3)cc(=O)c2c1)N1CCCCC1	?	50.1µM*	?	-2.2%[11.4 µM]	-21.4%	-15.4
SMILES	G9a block	BAZ2B block	HP1b binding inh	JMJD2A Tudor	PLK1 PBD inh	PI5P4K alpha inh
Cc1ccc(C)c(NC(=S)NNC(=O)c2ccco2)c1	2.2%	11.0%	-10.3%	-32.7%	18.9µM*	.
CCC(=O)NC(c1cccs1)c1cc(Cl)c2ccccc2c1O (centres undefined)	1.7%[0.501 µM]	?	26.2%	-24.5%	.	.
CCC(=O)NC(=S)NNC(=O)c1ccc(NC(=O)c2ccccc2)cc1	7.08µM*	-23.1%	32.2%	?	3.4%	?
Cc1ccc(-c2c(C)sc(NC(=O)C3C4CCC(O4)C3C(=O)O)c2C(=O)OC(C)C)cc1 (centres undefined)	-33.4%[0.0925 µM]	?	8.5%	?	?	-14.8
CC(NC(=O)CN1CCN(c2cccc(Cl)c2)CC1)c1ccccc1 (centres undefined)	.	5.9%	6.0%	-11.8%	-11.3%	6.1
Cc1ccc(C(=O)O)cc1-n1c(C)ccc1-c1ccccc1	?	?	-5.3%	-30.7%	.	.
CSC1=C(C#N)C2(CCCCC2)C(C(=O)Nc2ccccc2)=C(C)N1	.	.	17.6%	-27.4%	-8.1%	2.8
CC1(C)CC(Cc2ccccc2C(F)(F)F)N(C(=O)OC(C)(C)C)C1 (centres undefined)	.	.	.	.	-2.4%	8.3
COC(=O)c1ccc(N2CCc3ccccc32)c([N+](=O)[O-])c1	15.8µM*	7.94µM*	?	14.1µM*	-10.4%	-15.2
O=S(=O)(c1cccc(-c2n[nH]c(=S)n2-c2ccccc2Cl)c1)N1CCOCC1	.	.	23.3%	22.4µM*	-22.5%	-9.1
O=C(N/N=C/c1ccccc1O)C(=O)N1CCCCCC1	77.2%	79.4µM*	50.9%	?	-5.4%	1.1
CCOC(=O)c1c(CSC(=N)N)n(-c2ccccc2)c2cc(Br)c(OC(C)=O)cc12	50.1µM*	?	-14.7%	?	-10.5%	-8.1
O=C(COC(=O)CNC(=O)c1ccccc1)NCCNC(=O)COC(=O)CNC(=O)c1ccccc1	17.0%[12.7 µM]	1.8%	18.5%	2.9%	1.5%	-2.7
CN(Cc1ccccc1)C(=O)c1ccc(NC(=O)Cc2cccc(NC(=O)C3CCCN(C(=O)C4CCC4)C3)c2)cc1 (centres undefined)	-9.5%[2.33 µM]	5.8%	44.3%	-24.3%	-13.0%	0.0
Cc1ccc([C@@H]2CC=C(C(=O)O)[C@H](c3ccc(F)cc3)N2S(=O)(=O)c2ccc(C)cc2)cc1	-20.1%[2.33 µM]	5.3%	30.0%	-17.6%	-19.7%	9.7
O=S(=O)(c1ccccc1)N1CCN(c2nccc(-c3cccs3)n2)CC1	.	.	.	-5.4%	.	.
N#Cc1c(N)n(-c2ccc(N)cc2)c2nc3ccccc3nc12	14.8%	-3.5%	-2.0%	-24.7%	-10.8%	-5.5
CCN(C(=O)c1nn(-c2ccc(C)cc2)c(=O)c2c1c1ccccc1n2C)c1ccc(F)cc1	1.26µM*	.	8.8%	-17.7%	.	.
Cc1ccc(NC(=O)c2oc3ccccc3c2NC(=O)C2CCCCC2)cc1	31.6%[59 µM]	20.7%	83.9%	79.4µM*	.	.
O=C(Cc1cccs1)NNC(=S)NC(=O)c1ccco1	11.2µM*	14.4%	10.5%	-8.6%	-19.2%	-14.2

Bioassay records as filed in PubChem.
